The record followed here is PubChem BioAssay (EPA / NIEHS).

Several values for one entry are separate records, joined by “and”; a condition that tells them apart may be missing. Equal entries are not always repeated. Some compounds were tested as several samples or in several runs, with calls that do not always agree. Activity calls are given as the source filed them. How the source made its calls: active means hit-call score of the fitted dose curve at least 0.9, where 1 is the maximum; inactive means score below 0.9.

Read-out in the assay: MicroRNA 122 (MIR122), gene 406906
Kind of assay: LTEA_HepaRG_MIR122: Life Technologies and Expression Analysis (LTEA) Assay for MicroRNA 122 (MIR122) using HepaRG (AID 2283516). The conditions noted are these: mRNA level, 48 h; actives raise or lower the signal. On the procedure: LTEA_HepaRG is a cell based, multiplexed-readout assay that uses HepaRG, a human liver cell line, with measurements taken at 48 hours after chemical dosing on a 96-well plate.LTEA_HepaRG_MIR122 is one of 102 assay component(s) measured in the LTEA HepaRG cell culture assay. It is a marker of MicroRNA.Data from the assay component LTEA_HepaRG_MIR122 was analyzed into 1 endpoint. This assay endpoint, LTEA_HepaRG_MIR122, was analyzed with bidirectional fitting relative to DMSO as the negative control and baseline of activity. Using a type of inducible reporter, measures of mRNA induction for gain or loss-of-signal activity can be used to understand regulation of transcription factor activity. To generalize the intended target to other relatable targets, this assay endpoint is annotated to the microrna intended target family, where the subfamily is post-transcriptional regulation.
A total of 1060 chemcials from the ToxCast library were tested in eight-point concentration-response experiments. Cell culture and cytotoxicity assays were conducted at Thermo Fisher Scientific's Custom Services facility (Madison, WI). A single lot of human HepaRG cells (Thermo Fisher Scientific, Frederick, MD) was used for the cell culture experiments. 96-well format collagen type I coated plates of human HepaRG cells were prepared using established methods. Briefly, cryopreserved HepaRG cells were thawed, plated at a density of approximately 100,000 cells/well in HepaRG Thaw, Plate, and General Purpose media (HPRG770, Thermo Fisher Scientific), and incubated for 48 hours. 0.5% DMSO was selected as vehicle control to balance the requisite need of DMSO in HepaRG cultures to maintain differentiation (for example, baseline metabolism, proportions of hepatocytes vs. cholangiocytes), while enabling further hepatic receptor pathway activation (for example, PXR and CAR) in response to chemical exposure. 48 hours after plating, the culture medium was replaced with HepaRG Serum-Free Incudtion Media. Cells were exposed to each test chemical in duplicate and maintained in CO2 incubators for another 48 hours. Chemical plates were thawed to room temperature and 200x concentrations of treatment groups were prepared. 8-point conentration-reponse curves were made with the highest exposure at 100 uM, followed by half-log dilutions, all in 0.5% DMSO. Each test plate contained variouse controls, induction positive controls (1mM phenobarbital), cytotoxicity positive controls ([…] aflatoxin B1), vehicle controls (0.5% DMSO), and total lysis controls (0.5% DMSO). Cell morphology images were taken using an Essen IncuCyte FLR automated microscope, with six 96-well plates imaged in about 24 minutes. Images were captured and exported and JPEG files. Spent culture media was transfered to black-well plates for the LDH assay, and remaining media was sorted at -80 C for later use. Cells were treated with RLT buffer and frozen until shipped for gene expression analysis. Total RNA was isolated from the cell suspension in 75 uL of Buffer RLT (Qiagen, Germantown, MD 20874) by Quintiles/Expression Analysis (Durham, NC) using a custom isolation procedure. Total RNA from each plate well was transferred to a preamplification plate. Fluidigm's 96.96 Dynamic ArrayTM (Fluidigm, Amsterdam, the Netherlands) technology was used for gene expression analyses by quantitative reverse transcription polymerase chain reaction (qRT-PCR, performed by Quintiles/Expression Analysis, Durham, NC)89. Standard TaqManTM Assays (Applied Biosystems/ThermoFisher Scientific, Foster City, CA) were used to assess the expression of 93 genes selected based on their selectivity and sensitivity to important hepatic receptors known to be modulated by environmental chemicals; importance in human hepatocyte functionality; and hepatotoxicity. […]
Turning to `Fc1ccc(Oc2ccnc3cc(Cl)cc(Cl)c23)cc1`, the molecule was called inactive. Same read-out and setting: then `O=C(Nc1ccccc1)Nc1ccnc(Cl)c1`, with “inactive”.

In the case of `CCCCNC(=O)OCC#CI`, the outcome was inactive. On the same count and under the same terms, then `CNC(=S)S`, with “inactive”. The same measure, in the same setting: in the case of `CCON=C(CC)C1=C(O)CC(c2c(C)cc(C)cc2C)CC1=O` (stereo not given) it was “inactive”. For `COc1cnc(OC)n2nc(NS(=O)(=O)c3c(OCC(F)F)cccc3C(F)(F)F)nc12`, the call was inactive. On the same count and under the same terms, in the case of `COC(=O)C=C(C)OP(=O)(OC)OC` it was “inactive”. In the case of `CCOC(=O)C(Cl)Cc1cc(-n2nc(C)n(C(F)F)c2=O)c(F)cc1Cl` (stereo not given), the outcome was inactive. In the case of `Oc1ccccc1-c1ccccc1`, the molecule was called inactive.

On to `COP(N)(=O)SC` (stereo not given), for which the molecule was classed as inactive. Still for that read-out and setting: then `CCCCNC(=O)n1c(NC(=O)OC)nc2ccccc21`, with “inactive”. Broadly, the AC50 is the concentration giving half of the maximal activity seen. As for `CCCN(CCC)c1c([N+](=O)[O-])cc(S(N)(=O)=O)cc1[N+](=O)[O-]`, the AC50 was 95.7 µM (active) and the call was inactive.

With `COc1nc(NC(C)C)nc(NC(C)C)n1`, the molecule was called inactive. Consider `CS/C(C)=N/OC(=O)N(C)SN(C)C(=O)O/N=C(\C)SC`, for which the result was inactive.

For `COc1ccc(C(c2ccc(OC)cc2)C(Cl)(Cl)Cl)cc1`, the AC50 was 79.4 µM (active). On the same count and under the same terms, then `CC(C)Oc1cc(-n2nc(C(C)(C)C)oc2=O)c(Cl)cc1Cl`, with 50 µM (active). As for `CC1=C(C(=O)Nc2ccccc2)SCCO1`, the outcome was inactive. On the same count and under the same terms, in the case of `Cc1cc(Cl)ccc1OCC(=O)O` it was “inactive”. As to `N#CC(CCc1ccc(Cl)cc1)(Cn1cncn1)c1ccccc1` (stereo not given), the AC50 is 66 µM (active). The same measure, in the same setting: in the case of `CCOc1cc(Oc2ccc(C(F)(F)F)cc2Cl)ccc1[N+](=O)[O-]` it was 37 µM (active). In the case of `CC(Oc1ccc(Cl)cc1Cl)C(=O)O` (stereo not given), the molecule was classed as inactive. Still for that read-out and setting: then `CCOC(=O)CC(SP(=S)(OC)OC)C(=O)OCC` (stereo not given), with “inactive”. Regarding `CCc1nn(C)c(C(=O)NCc2ccc(C(C)(C)C)cc2)c1Cl`, the AC50 is 1.85 µM (active). Regarding `CCCCOC(=O)c1ccccc1C(=O)OCCCC`, the molecule was classed as inactive.

On to `CCCC1COC(Cn2cncn2)(c2ccc(Cl)cc2Cl)O1` (stereo not given), for which the AC50 is 49.5 µM (active). In the case of `OC(c1ccc(Cl)cc1)(c1cncnc1)c1ccccc1Cl` (stereo not given), the AC50 was 73.2 µM (active).

As for `COC(=O)C(C)Oc1ccc(Oc2ccc(Cl)cc2Cl)cc1` (stereo not given), the call was inactive. Same read-out and setting: then `CN(C)C(=S)SSC(=S)N(C)C`, with “inactive”. For `C=CCC1=C(C)C(OC(=O)C2C(C=C(C)C)C2(C)C)CC1=O` (stereo not given), the AC50 is 90.8 µM (active) and 22.5 µM (active); the call was inactive.

In the case of `CCNc1nc(Cl)nc(NC(C)C)n1`, the molecule was classed as inactive. On the same count and under the same terms, then `CON(C)C(=O)Nc1ccc(Cl)c(Cl)c1`, with “inactive”; and `O=C(O)COc1nc(Cl)c(Cl)cc1Cl`, with “inactive”. On to `CO/C=C(/C(=O)OC)c1ccccc1Oc1cc(Oc2ccccc2C#N)ncn1`, for which the AC50 was 72 µM (active) and 83.7 µM (active) and 74.3 µM (active). Consider `CCOP(=S)(OCC)SCn1c(=O)oc2cc(Cl)ccc21`, for which the molecule was called inactive.

For `CC(C)C1(C)N=C(c2nc3ccccc3cc2C(=O)O)NC1=O` (stereo not given), the outcome was inactive. As for `C#CCOS(=O)OC1CCCCC1Oc1ccc(C(C)(C)C)cc1` (stereo not given), the AC50 was 28.2 µM (active). For `N#Cc1cc(Br)c(O)c(Br)c1`, the AC50 was 14.2 µM (active). Consider `COP(=S)(OC)Oc1nc(Cl)c(Cl)cc1Cl`, for which the molecule was classed as inactive.
